In all, about 140,000 sequences were measured (“enrichment ratio after two sorts for PhoP signalling”: median about 0, highest 2% from about 11 on). This is one part of a sample in which the highest values are shown more often than they occur. Bounds are passed on as bounds.

The chains are these.
B1: PhoQ; a variant is named by its letters at X, in order, P23837 (parent)
chain: MKKLLRLFFPLSLRVRFLLATAAVVLVLSLAYGMVALIGYSVSFDKTTFRLLRGESNLFYTLAKWENNKLHVELPENIDKQSPTMTLIYDENGQLLWAQRDVPWLMKMIQPDWLKSNGFHEIEADVNDTSLLLSGDHSIQQQLQEVREDDDDAEMTHSVAVNVYPATSRMPKLTIVVVDTIPVELKSSYMVWSWFIYVLSANLLLVIPLLWVAAWWSLRPIEALAKEVRELEEHNRELLNPATTRELTSLVRNLNRLLKSERERYDKYRTTLTDLTHSLKTPLXXLQXXLRSLRSEKMSVSDAEPVMLEQISRISQQIGYYLHRASMRGGTLLSRELHPVAPLLDNLTSALNKVYQRKGVNISLDISPEISFVGEQNDFVEVMGNVLDNACKYCLEFVEISARQTDEHLYIVVEDDGPGIPLSKREVIFDRGQRVDTLRPGQGVGLAVAREITEQYEGKIVAGESMLGGARMEVIFGRQHSAPKDE

The assay covers variants of B1. The assay is described as follows: enrichment ratio after two sorts for PhoP signalling (ratio (wild type AVST 3.29)); higher = more functional. The settings on record: with PhoP (E. coli).
Turning to LGQL, the enrichment ratio was at most 0.25.
For QDGH, the enrichment ratio was at most 0.25.
Then NQCM, with at most 0.25; and TQCM, with 33.7; and FQCM, with 10.7.
Then HECK, with at most 0.25; and SQCM, with 19.2.
Then IQCM, with at most 0.25.
For the variant KQCM, the enrichment ratio was at most 0.25.
For EQCM the value was at most 0.25; for SNCM, 11.2.
For HFCM the value was 1.37.
As to HECM, the enrichment ratio amounted to 24.
DWCM: the enrichment ratio was at most 0.25.
For SQKE the value was at most 0.25; for PCCP, at most 0.25; for PFFR, at most 0.25.
For LMAE the value was at most 0.25; for MLGA, at most 0.25.
Consider SMKT, for which the enrichment ratio was at most 0.25.
For AWAS the value was at most 0.25.
For IGQR the value was at most 0.25.
Then DAQH, with at most 0.25; and MTHG, with at most 0.25; and STHG, with at most 0.25.
With MEHG, the enrichment ratio amounted to 11.9.
Then QEHG, with 11.2; and YYHG, with at most 0.25; and QPHG, with at most 0.25.
For HDSR the value was at most 0.25.
Then DTEC, with at most 0.25; and LQRA, with at most 0.25; and AIQG, with at most 0.25.
As for YGYF, the enrichment ratio was at most 0.25.
In the case of GGAK, the enrichment ratio is at most 0.25.
For NGRQ the value was at most 0.25; for SNQN, at most 0.25; for SPVN, at most 0.25.
Then SNVN, with 13.3; and SNPN, with at most 0.25; and HEMN, with at most 0.25.
IQCL: the enrichment ratio is at most 0.25.
Then SNMN, with 22.4; and SNCL, with 14.4.
NQCL: the enrichment ratio was at most 0.25.
Then SLNN, with at most 0.25; and SNNN, with 16.8.
For SRNN the value was at most 0.25; for TFHC, at most 0.25.
Then NQTW, with at most 0.25.
As for ARRF, the enrichment ratio is at most 0.25.
For VRLN the value was at most 0.25; for SRSL, at most 0.25; for SQVN, 20.3.
For GQCL the value was 7.51; for SRCL, 6.4; for NQVN, at most 0.25.
Then SNSL, with 16.8; and SLVY, with at most 0.25; and SQSL, with 9.58.
On to SPVY, for which the enrichment ratio was at most 0.25.
Then SLVN, with 1.02; and SQVY, with 14.2.
Then SQCL, with 12.1; and GRRN, with at most 0.25.
As to QVFR, the enrichment ratio was at most 0.25.
For QFNA the value was at most 0.25; for FSTQ, at most 0.25; for NDYC, at most 0.25.
For PTST the value was at most 0.25; for QIDF, at most 0.25.
For NSVL the value was at most 0.25.
Regarding LHGW, the enrichment ratio is at most 0.25.
Then NGIL, with at most 0.25.
For LHHH, the enrichment ratio is at most 0.25.
For ELYP the value was at most 0.25.
Then TNSL, with 12.2; and SNNL, with 13.1; and MKVN, with at most 0.25.
Then MEVN, with 17.3; and SNRL, with at most 0.25; and LNSL, with at most 0.25.
With QEVN, the enrichment ratio is at most 0.25.
Then WNNL, with at most 0.25; and SNEL, with at most 0.25.
Turning to MNSL, the enrichment ratio turned out to be 4.59.
Regarding WNMN, the enrichment ratio was determined as 12.
For WRMN the value was at most 0.25; for GPCQ, at most 0.25.
With HTRL, the enrichment ratio was at most 0.25.
With WHQP, the enrichment ratio was at most 0.25.
For WEDV the value was at most 0.25; for HDYF, at most 0.25; for AHNC, at most 0.25.
Then WAWV, with at most 0.25; and PHYI, with at most 0.25.
For WFSM the value was at most 0.25.
Consider GGSM, for which the enrichment ratio came out at 7.14.
For RGSM the value was at most 0.25; for CVSM, at most 0.25; for TGSM, 23.5.
In the case of CFSM, the enrichment ratio came out at 18.5.
For KTCN the value was at most 0.25.
As for HRWF, the enrichment ratio is at most 0.25.
For DYHL the value was at most 0.25; for MIWN, at most 0.25.
On to MINL, for which the enrichment ratio was at most 0.25.
Then MFCN, with at most 0.25.
For MICN the value was 31.9; for MILN, 17.5; for MICI, 0.945.
For MIRW the value was at most 0.25; for SSFG, at most 0.25; for ACWI, at most 0.25.
As to AILK, the enrichment ratio is 2.69.
For ACNT the value was at most 0.25; for ACHK, at most 0.25.
Then ACLK, with 13.7; and ACLL, with 13.3.
Then ACIV, with 0.927; and ACVL, with 5.91.
ACLT: the enrichment ratio turned out to be 11.7.
For ACVT the value was 1.11.
For ACWL the value was at most 0.25.
Then ACLV, with 16; and FPKK, with at most 0.25.
For KLEK, the enrichment ratio was at most 0.25.
For STHN the value was at most 0.25; for CFKF, at most 0.25.
Then MMGD, with at most 0.25.
Then TVTR, with 2.26; and TRGD, with at most 0.25.
Consider QIWC, for which the enrichment ratio was at most 0.25.
As for KYLR, the enrichment ratio was at most 0.25.
For TGGL the value was 3.52; for YWNM, at most 0.25; for YRPI, at most 0.25.
Then ACCN, with 12.1.
In the case of ACLI, the enrichment ratio was 5.06.
For AKCN the value was 5.46; for ACLS, 6.09.
With KCCN, the enrichment ratio was at most 0.25.
Turning to ACIC, the enrichment ratio stood at 9.45.
Then ACLC, with 12.2; and ACYM, with 0.253.
For ACLN the value was 13.6.
Then ACNS, with at most 0.25.
Take ACLA: the enrichment ratio worked out at 11.6.
On to ACDS, for which the enrichment ratio was determined as 0.253.
For KVRT the value was at most 0.25.
For AYPT the value was at most 0.25; for QIHR, at most 0.25.
On to QDCY, for which the enrichment ratio was at most 0.25.
Then AARG, with at most 0.25; and DLGS, with at most 0.25.
Then VYSL, with at most 0.25; and PPRP, with at most 0.25.
In the case of PSLE, the enrichment ratio is at most 0.25.

These data come from a collection of fitness landscapes (doi:10.1126/science.1257360).
